Inconclusive results are not listed. Activity calls are given as the source filed them. Unless noted, calls follow the shape of the dose curve; as a rule, active = well fitted curve in the direction sought with a large enough effect; inconclusive = small, poorly fitted or top-dose-only effect, or another doubt; inactive = no such curve, though single readings can be large; an effect the other way counts as inactive or inconclusive.
Assays:
[1] = molecular target: Vitamin D3 receptor (Homo sapiens) (UniProt P11473); test: qHTS assay for small molecule antagonists of vitamin D receptor signaling (AID 588541; calls by dose curve;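 also: receptor activated by calcitriol during compound treatment; series mostly up to about 77 µM; % is scaled to controls: 0 for no effect and ±100 for the full control effect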)
Method in brief: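 VDR-UAS-bla HEK293T cells in 2% charcoal-stripped FBS were stimulated with 1-alpha,25-dihydroxyvitamin D3 (3 nM final) plus compound for 16 h at 37 C. The beta-lactamase CCF4 readout was normalized to 50 nM agonist and DMSO, and Hill fits gave IC50.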

[2] = molecular target: Vitamin D3 receptor (Homo sapiens) (UniProt P11473); test: qHTS assay for small molecule agonists of vitamin D receptor signaling (AID 588543; calls by dose curve;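 also: 0% = DMSO basal and 100% = reference agonist control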)
Method in brief: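 Reporter cells (HEK293T, VDR-UAS-bla) were seeded in medium with 2% charcoal-stripped serum and incubated 5 h, then compounds in concentration series were added for 16 h at 37 °C. Stimulation was scaled between DMSO basal and 50 nM 1α,25-dihydroxyvitamin D3.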

[3] = qHTS assay for small molecule antagonists of retinoid X receptor alpha signaling (AID 588546; active = well fitted inhibition curve with a large enough effect in the signal ratio, with a control signal flat, not every such curve was filed as active; the % refers to the signal ratio;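 also: cells stimulated with 9-cis-retinoic acid as agonist; % is scaled to controls: 0 for no effect and ±100 for the full control effect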); conditions: HEK293T RXRa-UAS-bla, beta-lactamase ratio, antagonist mode; measured here: W530 green channel, cytotoxicity proxy
Method in brief: (§1)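 Beta-lactamase reporter inhibition, read as CCF4 fluorescence ratio (ex 405, em 460/530 nm) after 2 h at RT. HEK293T UAS-bla cells, 2500/well, were stimulated with 9-cis-RA at 500 or 100 nM final alongside test compound for 18 h at 37 C.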

[4] = molecular target: Retinoic acid receptor RXR-alpha (Homo sapiens) (UniProt P19793); test: as above; conditions: HEK293T RXRa-UAS-bla, beta-lactamase ratio, antagonist mode
Method in brief: as §1

[5] = qHTS assay for small molecule activators of the p53 signaling pathway (AID 651743; active = well fitted activation curve with a large enough effect in the signal ratio, not every such curve was filed as active; the % refers to the signal ratio; also: series mostly up to about 92 µM; % of control where 0% means no effect); conditions: HCT-116 p53RE-bla, beta-lactamase FRET ratio, 16 h; activation: stronger effect = higher value
Method in brief: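 Reporter: beta-lactamase driven by p53 response elements, stably integrated in HCT-116 cells. Cells seeded at 4,000/well, 5 h preincubation, compound (DMSO) 16 h at 37 C; B/G FRET substrate 2 h RT; fluorescence intensity read.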

[6] = qHTS assay for small molecule activators of the nuclear factor-kappa B (NF-kB) signaling pathway (AID 651749; active = well fitted activation curve with a large enough effect in the signal ratio; the % refers to the signal ratio; also: series mostly up to about 77 µM; % of control where 0% means no effect); conditions: NF-kB-bla ME-180 cells, beta-lactamase FRET ratio, 16 h; activation: stronger effect = higher value
Method in brief: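 NF-kB-bla ME-180 cells, 2,000/well; 23 nL compound or DMSO pinned; 16 hr, 37C/5% CO2; beta-lactamase FRET read-out.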

[7] = qHTS assay for environmental chemicals that activate the Aryl hydrocarbon Receptor (AhR) signaling pathway (AID 651777); conditions: 1A2-DRE human hepatoma cells, luciferase, 24 h; activation: stronger effect = higher value; also: % of control where 0% means no effect; nearly all actives have a fitted effect of over 15% in size
Method in brief: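 Measured luciferase activity, read 30 min after One-Glo addition at room temperature, from human hepatoma cells bearing a dioxin response element–CYP1A2 promoter reporter and exposed to compound for 24 hr at 37 C.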

[8] = molecular target: Peroxisome proliferator-activated receptor alpha (Homo sapiens) (UniProt Q07869); test: qHTS assay for small molecule agonists of the peroxisome proliferator-activated receptor alpha (PPARalpha) signaling pathway (AID 651778); conditions: PathHunter PPARalpha complementation, chemiluminescence, 6 h; max response: stronger effect = higher value; also: % of control where 0% means no effect
Method in brief: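 Enzyme-fragment complementation assay in which ligand-bound PPARalpha translocates and forms an active enzyme that generates chemiluminescence. Cells were plated overnight, exposed to compound for 6 hr at 37 C, and then given detection reagent for 60 min at room temperature.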

[9] = qHTS assay for small molecule agonists of the antioxidant response element (ARE) signaling pathway measured by Nrf2-dependant transcriptional activity (AID 720636; active = well fitted curve in the direction sought with a large enough effect in the repeat runs; an effect the other way counts as inactive or inconclusive; also: potency is read from the fitted curve at half-maximal effect;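 as to activation: HepG2 cells with an ARE-driven luciferase reporter; % of control where 0% means no effect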)
Method in brief: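 In HepG2 cells engineered with an Nrf2-responsive luciferase gene, ARE induction was quantified as luminescence after 16 hr compound treatment at 37 C.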

[10] = qHTS assay for small molecule agonists of the antioxidant response element (ARE) signaling pathway measured by Nrf2-dependant transcriptional activity - cell viability counter screen (AID 720653; active = well fitted curve in the direction sought with a large enough effect in the repeat runs; an effect the other way counts as inactive or inconclusive; also: % is scaled to controls: 0 for no effect and ±100 for the full control effect); conditions: ARE-bla HepG2 viability, CellTiter-Glo ATP luminescence, 16 h; max response: stronger effect = lower value
Method in brief: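 ARE-bla HepG2 cells treated with compounds for 16 h at 37C; this counter screen measures viability as intracellular ATP by CellTiter-Glo luminescence after 30 min at room temperature.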

[11] = qHTS assay for cell viability of HEK293 cells (AID 743288); conditions: ATP luminescence (CellTiter-Glo), 18 h; max response: stronger effect = lower value; also: % is scaled to controls: 0 for no effect and ±100 for the full control effect; nearly all actives have a fitted effect of over 50% in size
Method in brief: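 Viable-cell counts were inferred from luciferase-based ATP content in HEK293 cells seeded at 2,000/well, pre-incubated ≥5 h, then dosed with DMSO-solubilised compounds for 18 h at 37 C.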

[12] = molecular target: Nuclear receptor subfamily 1 group I member 2 (Rattus norvegicus) (UniProt Q9R1A7); test: qHTS assay for small molecule activators of the rat pregnane X receptor (rPXR) signaling pathway (AID 651751; call rule not given here; also: 0% is about no effect); conditions: rPXR reporter cells, luciferase (One-Glo), 24 h
[13] = qHTS assay for small molecule activators of the human pregnane X receptor (PXR) signaling pathway (AID 720659; call rule not given here; also: 0% is about no effect)
[14] = qHTS assay for small molecule agonists of retinoid X receptor alpha signaling (AID 588544; calls by dose curve;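 as to activation: 0% = DMSO basal wells and 100% = reference agonist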); conditions: HEK293T RXRa-UAS-bla, beta-lactamase reporter, 18 h; 530 nm emission
[15] = molecular target: Retinoic acid receptor RXR-alpha (Homo sapiens) (UniProt P19793); test: as above
[16] = molecular target: Thyroid hormone receptor beta (Homo sapiens) (UniProt P10828); test: qHTS assay for small molecule agonists of thyroid hormone receptor beta signaling (AID 588545; calls by dose curve;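 also: 0% = DMSO only and 100% = 10 nM T3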)
Method in brief: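 Beta-lactamase reporter activity under TR response element control is measured in HEK 293 cells after 18 hrs compound exposure. Signal is ratiometric CCF4 fluorescence, 460/530 nm.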

[17] = molecular target: Thyroid hormone receptor beta (Homo sapiens) (UniProt P10828); test: qHTS assay for small molecule antagonists of thyroid hormone receptor beta signaling (AID 588547; active = well fitted inhibition curve with a large enough effect in the signal ratio, with a control signal flat, not every such curve was filed as active; the % refers to the signal ratio;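 also: cells stimulated with 0.4 nM T3 agonist during compound exposure; series mostly up to about 77 µM; % is scaled to controls: 0 for no effect and ±100 for the full control effect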); conditions: TR-UAS-bla HEK293, beta-lactamase ratio, antagonist mode, 18 h
Method in brief: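 TR-UAS-bla GripTite HEK293 cells in 2% charcoal/dextran FBS medium; compounds 0.59 nM to 92 uM with T3 at 0.4nM final, 18 h at 37 C. Beta-lactamase read by CCF4 fluorescence (460/530 nm); Hill fits gave IC50 and efficacy.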

[18] = qHTS assay for cell viability of the p53RE-bla HCT-116 cell line (AID 743292); also: % is scaled to controls: 0 for no effect and ±100 for the full control effect; nearly all actives have a fitted effect of over 55% in size
Method in brief: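 Intracellular ATP of p53RE-bla HCT-116 cells measured by luciferase luminescence following 16 h compound incubation at 37 C; DMSO-only wells served as vehicle controls.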

[19] = qHTS assay for small molecule antagonists of peroxisome proliferator-activated receptor delta signaling (AID 588535; active = well fitted inhibition curve with a large enough effect in the signal ratio, with a control signal flat, not every such curve was filed as active; the % refers to the signal ratio;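 as to max response: cells co-treated with a PPAR-delta agonist as stimulator during compound exposure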); conditions: HEK293T PPARd-UAS-bla, beta-lactamase FRET ratio, 18 h; 460 nm channel
Method in brief: (§2)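 Beta-lactamase reporter read-out (405 nm excitation, 460/530 nm emission) after CCF4 loading for 2 hrs at RT. HEK293T PPAR-delta-UAS-bla cells, 2% charcoal/dextran FBS, compounds for 18 hrs at 37 C. Hill fit gave IC50 and efficacy.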

[20] = molecular target: Peroxisome proliferator-activated receptor delta (Homo sapiens) (UniProt Q03181); test: as above
Method in brief: as §2

Chain of Nuclear receptor subfamily 1 group I member 2 (Rattus norvegicus) (Q9R1A7 whole entry, looked up): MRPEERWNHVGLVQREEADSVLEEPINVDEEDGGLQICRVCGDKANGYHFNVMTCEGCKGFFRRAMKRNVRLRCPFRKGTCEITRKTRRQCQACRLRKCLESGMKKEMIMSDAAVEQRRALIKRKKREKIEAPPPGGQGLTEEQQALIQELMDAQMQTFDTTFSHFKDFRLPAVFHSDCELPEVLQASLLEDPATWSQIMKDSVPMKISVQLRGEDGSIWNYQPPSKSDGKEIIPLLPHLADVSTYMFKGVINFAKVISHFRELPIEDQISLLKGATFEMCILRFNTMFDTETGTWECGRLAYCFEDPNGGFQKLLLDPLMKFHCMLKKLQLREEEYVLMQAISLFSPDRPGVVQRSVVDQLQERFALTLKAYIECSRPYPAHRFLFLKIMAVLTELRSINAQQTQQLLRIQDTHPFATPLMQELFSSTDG
Chain of Peroxisome proliferator-activated receptor delta (Homo sapiens) (Q03181 whole entry, looked up): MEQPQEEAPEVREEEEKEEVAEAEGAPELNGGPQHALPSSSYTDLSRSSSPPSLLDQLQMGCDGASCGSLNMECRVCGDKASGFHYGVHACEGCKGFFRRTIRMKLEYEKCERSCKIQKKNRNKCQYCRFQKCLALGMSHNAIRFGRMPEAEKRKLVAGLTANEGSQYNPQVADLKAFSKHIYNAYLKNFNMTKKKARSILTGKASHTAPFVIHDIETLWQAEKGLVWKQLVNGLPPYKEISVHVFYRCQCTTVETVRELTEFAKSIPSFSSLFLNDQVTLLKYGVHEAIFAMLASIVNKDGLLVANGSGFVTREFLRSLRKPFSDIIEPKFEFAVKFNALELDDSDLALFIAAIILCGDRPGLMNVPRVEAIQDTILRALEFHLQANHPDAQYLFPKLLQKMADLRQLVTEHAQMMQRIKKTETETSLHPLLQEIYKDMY
Chain of Peroxisome proliferator-activated receptor alpha (Homo sapiens) (Q07869 whole entry, looked up, the tested form may be a part): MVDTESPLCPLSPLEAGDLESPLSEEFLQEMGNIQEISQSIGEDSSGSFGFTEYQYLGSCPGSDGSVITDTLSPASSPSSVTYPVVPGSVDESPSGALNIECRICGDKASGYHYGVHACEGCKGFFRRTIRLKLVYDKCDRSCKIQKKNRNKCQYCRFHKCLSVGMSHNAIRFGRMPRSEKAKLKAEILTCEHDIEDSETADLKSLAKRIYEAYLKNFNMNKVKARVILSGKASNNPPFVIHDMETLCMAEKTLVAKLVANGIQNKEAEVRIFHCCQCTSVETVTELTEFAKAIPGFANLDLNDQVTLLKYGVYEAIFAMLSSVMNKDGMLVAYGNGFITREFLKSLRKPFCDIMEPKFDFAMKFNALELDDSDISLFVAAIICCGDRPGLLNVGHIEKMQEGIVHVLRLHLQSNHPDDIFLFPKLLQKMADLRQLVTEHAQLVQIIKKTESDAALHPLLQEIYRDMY
Chain of Retinoic acid receptor RXR-alpha (Homo sapiens) (P19793 whole entry, looked up): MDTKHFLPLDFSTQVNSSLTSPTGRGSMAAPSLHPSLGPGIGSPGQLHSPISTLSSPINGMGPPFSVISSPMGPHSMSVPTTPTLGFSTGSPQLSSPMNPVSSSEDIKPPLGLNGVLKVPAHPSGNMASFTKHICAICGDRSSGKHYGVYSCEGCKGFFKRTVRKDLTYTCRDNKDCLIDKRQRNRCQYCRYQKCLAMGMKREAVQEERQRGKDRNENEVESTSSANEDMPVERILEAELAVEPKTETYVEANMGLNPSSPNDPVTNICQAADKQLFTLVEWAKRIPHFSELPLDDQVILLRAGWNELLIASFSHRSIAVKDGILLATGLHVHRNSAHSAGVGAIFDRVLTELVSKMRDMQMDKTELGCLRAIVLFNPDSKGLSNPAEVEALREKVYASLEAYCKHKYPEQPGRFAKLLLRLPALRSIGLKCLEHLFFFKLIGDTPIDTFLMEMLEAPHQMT
Chain of Vitamin D3 receptor (Homo sapiens) (P11473 whole entry, looked up): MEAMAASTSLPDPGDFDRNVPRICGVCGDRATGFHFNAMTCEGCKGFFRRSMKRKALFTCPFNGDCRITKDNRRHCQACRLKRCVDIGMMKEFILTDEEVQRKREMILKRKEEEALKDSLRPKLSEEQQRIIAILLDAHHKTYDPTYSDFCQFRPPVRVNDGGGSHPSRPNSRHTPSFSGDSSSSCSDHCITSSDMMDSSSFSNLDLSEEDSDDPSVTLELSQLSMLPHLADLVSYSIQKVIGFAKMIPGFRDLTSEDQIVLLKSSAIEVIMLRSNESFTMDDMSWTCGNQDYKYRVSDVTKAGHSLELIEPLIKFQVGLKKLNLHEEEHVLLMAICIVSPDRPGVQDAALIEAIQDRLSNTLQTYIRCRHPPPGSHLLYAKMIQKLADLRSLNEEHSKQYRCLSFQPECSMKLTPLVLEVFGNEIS
Chain of Thyroid hormone receptor beta (Homo sapiens) (P10828 whole entry, looked up): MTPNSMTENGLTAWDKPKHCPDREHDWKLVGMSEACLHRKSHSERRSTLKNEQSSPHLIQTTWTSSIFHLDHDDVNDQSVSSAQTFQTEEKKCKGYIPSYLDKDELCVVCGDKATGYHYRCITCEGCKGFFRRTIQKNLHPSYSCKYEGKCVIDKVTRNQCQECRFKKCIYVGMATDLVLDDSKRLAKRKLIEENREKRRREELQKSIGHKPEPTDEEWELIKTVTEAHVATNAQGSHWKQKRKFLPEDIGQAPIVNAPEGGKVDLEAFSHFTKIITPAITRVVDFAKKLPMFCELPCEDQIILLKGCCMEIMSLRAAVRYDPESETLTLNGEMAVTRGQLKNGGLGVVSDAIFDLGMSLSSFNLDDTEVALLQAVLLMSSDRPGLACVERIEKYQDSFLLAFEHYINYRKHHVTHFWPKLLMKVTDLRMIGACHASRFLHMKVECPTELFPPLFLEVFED

CCCOC(=O)c1ccc(C(=O)OCCC)nc1
inactive: Potency [1] | outcome [2] | max response [4] -17.9% | activation [5] -3.13% | activation [6] 1.57% | activation [7] -2.64% | max response [8] -0.236% | Potency [9] | max response [10] 22.4% | max response [11] -23.4% | max response [12] -3.51% | outcome [13]
6.56%: max response [3]

CCCCCCCCCCCC(=O)N(C)CC(=O)O
21.8%: max response [14]
7.91%: max response [3]
inactive: Potency [15] | Potency [16] | max response [4] 6.82% | activity change % (negative = inhibition) [17] 5.42% | activation [7] 0.0412% | Potency [9] | max response [10] 19.7% | max response [11] -6.6% | Potency [18] | max response [12] -2.95% | outcome [13]

CC(=O)OC1CCC(C(C)(C)C)CC1 (stereo not given)
-1.04%: max response [3]
-10.4%: max response [19]
inactive: Potency [20] | Potency [1] | outcome [2] | Potency [15] | Potency [16] | max response [4] -6.71% | activity change % (negative = inhibition) [17] 5.89% | activation [5] -2.06% | activation [7] 3.13% | max response [8] -0.283% | Potency [9] | max response [10] 0.584% | max response [11] -10.3% | max response [12] 4.95% | outcome [13]
-2.86%: max response [14]

O=C(O)C(Oc1ccc(Cl)cc1)Oc1ccc(Cl)cc1
inactive: Potency [20] | outcome [2] | Potency [15] | Potency [16] | max response [4] -10.5% | activity change % (negative = inhibition) [17] -5.07% | activation [5] 2.64% | activation [6] 0.776% | activation [7] -1.04% | max response [8] 4.93% | Potency [9] | max response [11] -2.57% | Potency [18] | max response [12] -9.92% | outcome [13]
4.78%: max response [14]
-2.46%: max response [19]
-7.28%: max response [3]

O=S(=O)(O)c1cc(S(=O)(=O)O)c2c(N=Nc3ccccc3)c(O)ccc2c1
inactive: Potency [20] | Potency [1] | Potency [15] | Potency [16] | activity change % (negative = inhibition) [17] -8.36% | activation [5] -0.0659% | activation [6] 1.12% | activation [7] 0.18% | max response [8] -5.78% | Potency [9] | max response [10] -9.68% | max response [11] -12.7% | max response [12] 3.04%
-19.3%: max response [19]
-6.55%: max response [14]

Cc1ccc(Cl)cc1Cl
-6.55%: max response [3]
inactive: Potency [1] | outcome [2] | Potency [16] | max response [4] -30.4% | activity change % (negative = inhibition) [17] -1.13% | activation [5] 1.63% | activation [6] -1.58% | activation [7] 1.78% | Potency [9] | max response [10] 7.57% | max response [11] -8.46% | Potency [18] | max response [12] 1.69% | outcome [13]

Oc1ccc2ccccc2c1N=Nc1ccccc1
active: Potency [9] 9.69 µM
-13.8%: max response [3]
inactive: Potency [16] | max response [4] -15.2% | activation [6] 0.732% | max response [8] 0.672% | max response [10] -25.3% | max response [11] -20.8% | Potency [18] | max response [12] 5.24%

O=C(O)c1cccc(C(=O)O)c1
-2.92%: max response [19]
inactive: Potency [20] | Potency [15] | Potency [16] | max response [4] -3.25% | activity change % (negative = inhibition) [17] 17% | activation [7] -2.6% | Potency [9] | max response [10] -9.16% | max response [11] -0.837% | Potency [18] | max response [12] 0.205% | outcome [13]
-13%: max response [14]
-5.27%: max response [3]

CCCCCc1ccc(N)cc1
19.2%: max response [19]
inactive: Potency [20] | Potency [1] | outcome [2] | Potency [15] | Potency [16] | max response [4] -25% | activity change % (negative = inhibition) [17] 0.338% | activation [6] 1.37% | activation [7] 1.05% | max response [8] -1.26% | Potency [9] | max response [10] 5.18% | max response [11] -6.55% | Potency [18] | max response [12] 1.5% | outcome [13]
-0.233%: max response [14]
-8.57%: max response [3]

CCOC(=O)c1ccccc1C
-9.25%: max response [3]
-8.14%: max response [14]
inactive: Potency [15] | Potency [16] | max response [4] 1.73% | activity change % (negative = inhibition) [17] -2.99% | activation [5] 2.88% | activation [6] 0.727% | activation [7] -0.718% | max response [8] -0.0686% | Potency [9] | max response [10] 0.0878% | max response [11] 0.0695% | Potency [18] | max response [12] 1% | outcome [13]

COc1ccc(OC)c(OC)c1
inactive: Potency [1] | outcome [2] | Potency [15] | Potency [16] | activity change % (negative = inhibition) [17] 7.13% | activation [5] -1.46% | activation [7] 0.552% | Potency [9] | max response [10] 7.1% | max response [11] -1.79% | max response [12] 3.06% | outcome [13]
-10%: max response [3]
-0.39%: max response [14]

Cn1sccc1=O
inactive: Potency [20] | Potency [1] | outcome [2] | max response [4] 7.99% | activity change % (negative = inhibition) [17] -11.2% | activation [7] -0.202% | max response [8] -2.31% | Potency [9] | max response [10] -9.28% | max response [11] -4.03% | Potency [18]
-3.21%: max response [19]
-13.8%: max response [3]

C=C(C)C(=O)OCCC[Si](OC)(OC)OC
51.6%: max response [19]
-3.97%: max response [3]
inactive: Potency [20] | Potency [15] | Potency [16] | max response [4] -21.4% | activity change % (negative = inhibition) [17] 2.39% | activation [5] -1.41% | activation [6] -3.72% | activation [7] -2.37% | max response [8] -1.45% | Potency [9] | max response [11] -1.87% | Potency [18] | max response [12] -1.68%
-14.5%: max response [14]

From PubChem BioAssay (NCATS)
